Source: the supplement of paper PMC13094657
± gives the standard deviation of the averaged measurements.

How the values were obtained:
[1] = tested on: MDA-MB-231; assay: cell viability relative to vehicle unstimulated control (fraction); higher = more viable cells; conditions: pre-treatment time: 18 h then 24 h IFNg/TNF
[2] = tested on: MDA-MB-231; assay: kynurenine production, fold change vs DMSO IFNg/TNF control; higher = more kynurenine produced (less inhibition); conditions: pre-treatment time: 18 h then 24 h IFNg/TNF
Summary of the method: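 MDA-MB-231 cells (7 × 10^4/well, 96-well plates, seeded 24 h earlier) were pre-treated 18 h with each natural product in 0.1% DMSO, then stimulated 24 h with IFNγ (1 U/ml) and TNF (6.25 ng/ml) at 37°C. Supernatant kynurenine was read at 492 nm after trichloroacetic acid and p-dimethylaminobenzaldehyde treatment, against 0–100 μM standards. Kynurenine production is the fold change over cytokine-stimulated vehicle wells on the same plate, averaged over duplicate plates in the first screening round.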
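Wherever cell viability relative to vehicle unstimulated control is given: viability of the cells left after supernatant collection, read with Deep Blue dye added for 4 h, as absorbance at 570 nm minus 600 nm.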

`C=C(C)[C@@H]1CC[C@]2(C)CC[C@]3(C)[C@H](CC[C@@H]4[C@@]5(C)CC[C@H](O)C(C)(C)[C@@H]5CC[C@]43C)[C@@H]12` [Lupeol] (compound dose: 2 uM) showed a cell viability [1] of 0.861 ± 0.041 and a kynurenine production [2] of 0.921 ± 0.085.

Work on `C[C@H](CC[C@@H](O[C@@H]1O[C@H](CO)[C@@H](O)[C@H](O)[C@H]1O)C(C)(C)O)[C@H]1CC[C@@]2(C)[C@@H]3CC=C4[C@@H](CC[C@H](O[C@@H]5O[C@H](CO)[C@@H](O)[C@H](O)[C@H]5O)C4(C)C)[C@]3(C)[C@H](O)C[C@]12C` [Mogroside IIe] (compound dose: 10 uM) yielded a cell viability [1] of 0.984 ± 0.089 and a kynurenine production [2] of 0.934 ± 0.29.

`C=C1C[C@@]23CC[C@H]4[C@@](C)(CCC[C@@]4(C)C(=O)O[C@@H]4O[C@H](CO)[C@@H](O)[C@H](O)[C@H]4O)[C@@H]2CC[C@]1(O[C@@H]1O[C@H](CO)[C@@H](O)[C@H](O)[C@H]1O)C3` [Rubusoside] (compound dose: 10 uM) showed a cell viability [1] of 1.07 ± 0.02 and a kynurenine production [2] of 0.88 ± 0.065.

Molecule `CC(=O)OCC1=C[C@H]2[C@@H]3C(C)(C)[C@]3(OC(C)=O)[C@H](OC(C)=O)[C@@H](C)[C@]2(O)[C@@H]2C=C(C)C(=O)[C@@]2(O)C1` [Phorbol 12,13,20-triacetate] (compound dose: 10 uM) has a cell viability [1] of 0.868 ± 0.26 and a kynurenine production [2] of 0.8 ± 0.1.

`CC(C)=C/C=C1\O[C@@H]2CC(C)=CC(=O)[C@@H]2[C@]1(C)O` [Bisabolangelone] (compound dose: 10 uM) showed a cell viability [1] of 0.907 ± 0.0022 and a kynurenine production [2] of 0.711 ± 0.12.

For `CC(=O)OCC1=CO[C@@H](OC(=O)CC(C)C)[C@H]2C1=C[C@H](OC(=O)CC(C)C)[C@]21CO1` [Valepotriate] (compound dose: 10 uM), the cell viability [1] was 0.185 ± 0.028 and the kynurenine production [2] was 0.321 ± 0.04.

`CC1(C)[C@@H](O)CC[C@]2(C)[C@H]3C(=O)C=C4[C@H]5C[C@@](C)(C(=O)O)CC[C@]5(C)CC[C@@]4(C)[C@]3(C)CC[C@@H]12` [18α-Glycyrrhetinic acid] (compound dose: 10 uM) showed a cell viability [1] of 1.06 ± 0.11 and a kynurenine production [2] of 0.943 ± 0.14.

In the case of `C=C1C(=O)[C@@]23[C@H](O)C[C@@H]4C(C)(C)C(=O)CC[C@@]4(C)[C@@H]2CC[C@@H]1[C@H]3O` [Glaucocalyxin A] (compound dose: 10 uM), the cell viability [1] is reported as 0.832 ± 0.078 and the kynurenine production [2] is reported as 0.109 ± 0.029.

With `C=C1CCC[C@]2(C)CC[C@@H](C(C)(C)O)C[C@@H]12` [Beta-Eudesmol] (compound dose: 10 uM) the cell viability [1] was 1.077 ± 0.0077 and the kynurenine production [2] was 0.904 ± 0.14.

`CC(C)=CCC[C@](C)(O[C@@H]1O[C@H](CO)[C@@H](O)[C@H](O)[C@H]1O)[C@H]1CC[C@]2(C)[C@@H]1[C@H](O)C[C@@H]1[C@@]3(C)CC[C@H](O[C@@H]4O[C@H](CO)[C@@H](O)[C@H](O)[C@H]4O)C(C)(C)[C@@H]3CC[C@]12C` [Ginsenoside F2] (compound dose: 10 uM) was tested, and the cell viability [1] was 0.992 ± 0.033 and the kynurenine production [2] was 0.818 ± 0.12.

`C/C=C1/[C@H](O[C@@H]2O[C@H](CO)[C@@H](O)[C@H](O)[C@H]2O)OC=C(C(=O)OC)[C@H]1CC(=O)OCCc1ccc(O)c(O)c1` [Oleuropein] (compound dose: 10 uM) was tested, and the cell viability [1] was 0.978 ± 0.075 and the kynurenine production [2] was 0.733 ± 0.15.

Molecule `CC(CCC(OC1OC(CO)C(O)C(O)C1OC1OC(CO)C(O)C(O)C1O)C(C)(C)O)C1CCC2(C)C3CC=C4C(CCC(OC5OC(COC6OC(CO)C(O)C(O)C6O)C(O)C(O)C5O)C4(C)C)C3(C)C(O)CC12C` (centres undefined) [Mogroside IV] (compound dose: 10 uM) has a cell viability [1] of 0.996 ± 0.11 and a kynurenine production [2] of 1.12 ± 0.23.

With `C=C1C(=O)O[C@H]2[C@H]1CC/C(C)=C/CC[C@@]1(C)O[C@@H]21` [Parthenolide] (compound dose: 10 uM) the cell viability [1] was 0.933 ± 0.034 and the kynurenine production [2] was 0.309 ± 0.064.

With `CC(C)=CCC[C@](C)(O)[C@@H]1CC=C(C)CC1` [Levomenol] (compound dose: 10 uM) the cell viability [1] was 0.676 ± 0.54 and the kynurenine production [2] was 1.16 ± 0.056.

Molecule `CC(C)c1ccc2c(c1)CC[C@H]1[C@](C)(C(=O)O)CCC[C@]21C` [Dehydroabietic acid] (compound dose: 10 uM) has a cell viability [1] of 1.008 ± 0.0086 and a kynurenine production [2] of 0.713 ± 0.23.

`C[C@@H]1[C@H]2[C@H](O[C@@H]3O[C@H](CO)[C@@H](O)[C@H](O)[C@H]3O)OC=C(C(=O)O)[C@H]2C[C@@H]1O` [Loganic acid] (compound dose: 10 uM) was tested, and the cell viability [1] was 0.999 ± 0.016 and the kynurenine production [2] was 1.01 ± 0.16.

In the case of `CC(C)=CCC[C@](C)(O[C@@H]1O[C@H](CO[C@@H]2OC[C@H](O)[C@H](O)[C@H]2O)[C@@H](O)[C@H](O)[C@H]1O)[C@H]1CC[C@]2(C)[C@@H]1[C@H](O)C[C@@H]1[C@@]3(C)CC[C@H](O[C@@H]4O[C@H](CO)[C@@H](O)[C@H](O)[C@H]4O[C@@H]4O[C@H](CO)[C@@H](O)[C@H](O)[C@H]4O)C(C)(C)[C@@H]3CC[C@]12C` [Ginsenoside Rb2] (compound dose: 10 uM), the cell viability [1] is reported as 0.968 ± 0.04 and the kynurenine production [2] is reported as 0.88 ± 0.14.
